From PubChem BioAssay (NCATS)
Where “and” joins values, the source holds several entries; their conditions need not be identical. Equal values may be shown once. Inconclusive results are not listed. Where a call stands in place of a potency, no number is given. Where a structure was tested more than once in an assay, its records may differ in their call. Calls of active or inactive are those of the source. Unless noted, calls follow the shape of the dose curve; as a rule, active = well fitted curve in the direction sought with a large enough effect; inconclusive = small, poorly fitted or top-dose-only effect, or another doubt; inactive = no such curve, though single readings can be large; an effect the other way counts as inactive or inconclusive.

Legend:
[1] = target: Cytochrome P450 2C9 (Homo sapiens) (UniProt P11712); test: qHTS Assay for Inhibitors and Substrates of Cytochrome P450 2C9 (AID 883); also: potency is read from the fitted curve at half-maximal effect; nearly all actives have a fitted effect of over 60% in size
Outline: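 Signal: luciferase luminescence reporting luciferin produced by CYP2C9. Conditions: 10nM enzyme, Luciferin-H 100uM at KM, 25mM KPO4, 37C, 60 min NADPH-driven reaction. Reference: 57uM sulphaphenazole as 100% inhibition.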

[2] = target: Cytochrome P450 3A4 (Homo sapiens) (UniProt P08684); test: qHTS Assay for Activators of Cytochrome P450 3A4 (AID 885); also: nearly all actives have a fitted effect of over 65% in size
Outline: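 Human CYP3A4 (20 nM) with Luciferin-PPXE at 25 uM (its KM) in 200 mM KPO4; 10 min compound preincubation, then NADPH regeneration and 60 min reaction at RT. Luciferin read by luminescence; normalized to 57 uM ketoconazole full inhibition.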

[3] = qHTS for Inhibitors of Plasmodium falciparum (DD2) proliferation (AID 504314); also: potency is read from the fitted curve at half-maximal effect;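 as to activity, negative = inhibition: parasite DNA measured by SYBR Green fluorescence after red cell lysis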
Outline: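 Erythrocytes infected with P. falciparum Dd2 (0.3% parasitemia, 2.5% hematocrit) exposed to compound 72 h at 37C, 5% CO2. Parasite DNA quantified by SYBR Green fluorescence after saponin/Triton lysis overnight; normalized to 0.29 uM artemisinin and DMSO.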

[4] = qHTS for Inhibitors of Plasmodium falciparum (7G8) proliferation (AID 504316); also: nearly all actives have a fitted effect of over 65% in size; also: potency is read from the fitted curve at half-maximal effect
Outline: (§1)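 Erythrocytes infected with P. falciparum line (0.3% parasitemia, 2.5% hematocrit final) incubated with compounds 72 h at 37 °C, 5% CO2; SYBR Green lysis buffer added, fluorescence read next day. Normalized to 0.29 uM artemisinin and DMSO.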

[5] = qHTS for Inhibitors of Plasmodium falciparum (HB3) proliferation (AID 504318); also: nearly all actives have a fitted effect of over 60% in size; also: potency is read from the fitted curve at half-maximal effect
Outline: as §1

[6] = qHTS for Inhibitors of Plasmodium falciparum (CP250) proliferation (AID 504320); also: potency is read from the fitted curve at half-maximal effect
Outline: as §1

[7] = target: Atrial natriuretic peptide receptor 1 (Homo sapiens) (UniProt P16066); test: Natriuretic polypeptide receptor (hNpr1) antagonism - Pilot CMLD screen (AID 1347052; calls by dose curve;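 also: HEK293 cells with hNpr1 stimulated by hNppA peptide at 0.1 nM; cGMP level read as GloSensor luciferase luminescence after agonist stimulation; series mostly up to about 9.2 µM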)
Chain of Atrial natriuretic peptide receptor 1 (Homo sapiens) (P16066 whole entry, looked up): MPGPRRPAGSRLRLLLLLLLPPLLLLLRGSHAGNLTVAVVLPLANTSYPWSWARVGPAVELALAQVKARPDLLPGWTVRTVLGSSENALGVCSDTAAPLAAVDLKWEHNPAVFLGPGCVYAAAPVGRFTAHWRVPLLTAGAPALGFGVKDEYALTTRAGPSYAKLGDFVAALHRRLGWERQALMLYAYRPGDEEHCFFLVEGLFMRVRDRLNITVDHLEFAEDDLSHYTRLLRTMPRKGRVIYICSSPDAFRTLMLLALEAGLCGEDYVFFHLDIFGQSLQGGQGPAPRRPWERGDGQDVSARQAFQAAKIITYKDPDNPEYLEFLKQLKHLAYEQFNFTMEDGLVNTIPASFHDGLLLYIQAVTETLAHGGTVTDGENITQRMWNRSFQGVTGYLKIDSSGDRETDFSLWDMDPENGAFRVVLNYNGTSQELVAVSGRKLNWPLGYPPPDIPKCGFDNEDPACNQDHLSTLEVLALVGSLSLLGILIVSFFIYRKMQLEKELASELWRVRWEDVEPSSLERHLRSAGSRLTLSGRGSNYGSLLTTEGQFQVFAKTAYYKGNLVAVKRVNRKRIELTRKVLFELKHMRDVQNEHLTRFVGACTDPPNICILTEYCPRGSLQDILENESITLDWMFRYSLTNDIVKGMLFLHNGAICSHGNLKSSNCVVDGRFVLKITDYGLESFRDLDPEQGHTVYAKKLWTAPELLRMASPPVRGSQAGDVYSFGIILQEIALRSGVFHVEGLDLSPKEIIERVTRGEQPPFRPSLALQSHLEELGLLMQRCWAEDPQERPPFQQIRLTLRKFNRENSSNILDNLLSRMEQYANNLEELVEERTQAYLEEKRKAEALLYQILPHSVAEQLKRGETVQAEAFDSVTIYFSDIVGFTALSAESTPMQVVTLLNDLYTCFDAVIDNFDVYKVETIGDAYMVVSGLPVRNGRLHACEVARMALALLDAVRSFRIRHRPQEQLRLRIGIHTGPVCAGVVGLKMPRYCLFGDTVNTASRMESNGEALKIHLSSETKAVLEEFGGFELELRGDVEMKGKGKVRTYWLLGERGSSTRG

Chain of Cytochrome P450 3A4 (Homo sapiens) (P08684 whole entry, looked up): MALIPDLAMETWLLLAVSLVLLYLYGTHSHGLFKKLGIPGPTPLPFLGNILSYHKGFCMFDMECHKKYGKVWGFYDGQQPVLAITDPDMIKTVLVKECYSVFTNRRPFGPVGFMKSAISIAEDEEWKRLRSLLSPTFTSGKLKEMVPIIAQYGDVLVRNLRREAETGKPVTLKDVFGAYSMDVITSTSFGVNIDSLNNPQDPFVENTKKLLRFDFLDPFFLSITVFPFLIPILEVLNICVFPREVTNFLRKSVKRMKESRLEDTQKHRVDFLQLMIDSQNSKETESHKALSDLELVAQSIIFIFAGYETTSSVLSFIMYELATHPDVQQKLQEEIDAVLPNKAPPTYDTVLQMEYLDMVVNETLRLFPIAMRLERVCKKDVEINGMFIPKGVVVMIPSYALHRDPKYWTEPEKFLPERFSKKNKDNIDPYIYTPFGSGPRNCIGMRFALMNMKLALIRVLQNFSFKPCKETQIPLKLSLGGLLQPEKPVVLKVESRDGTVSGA
Chain of Cytochrome P450 2C9 (Homo sapiens) (P11712 whole entry, looked up): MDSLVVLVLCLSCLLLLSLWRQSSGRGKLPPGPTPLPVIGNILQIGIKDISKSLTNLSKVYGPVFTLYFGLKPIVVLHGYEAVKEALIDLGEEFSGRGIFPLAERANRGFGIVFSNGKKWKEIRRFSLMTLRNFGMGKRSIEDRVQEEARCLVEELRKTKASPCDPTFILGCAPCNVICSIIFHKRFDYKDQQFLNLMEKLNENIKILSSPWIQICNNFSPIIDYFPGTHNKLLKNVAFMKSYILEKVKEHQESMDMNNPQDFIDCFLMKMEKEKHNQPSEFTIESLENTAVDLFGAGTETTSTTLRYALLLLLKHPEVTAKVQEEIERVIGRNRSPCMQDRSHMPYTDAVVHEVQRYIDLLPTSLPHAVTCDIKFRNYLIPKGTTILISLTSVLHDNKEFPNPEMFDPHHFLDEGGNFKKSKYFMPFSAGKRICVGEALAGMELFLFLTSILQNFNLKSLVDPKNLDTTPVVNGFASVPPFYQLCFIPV

Structure (SMILES)	Potency [1]	activity change, positive = activation [2]	Potency [3]	Potency [4]	Potency [5]	Potency [6]	Potency [7]	activity, negative = inhibition [3]
C[C@@H]1CC[C@H]2C(=O)N3[C@@H](CC[C@@H](C)[C@@H]3c3ccc(Br)cc3)C(=O)N2[C@@H]1c1ccc(Br)cc1	3980 nM (active)	-42.7% [at 11.4 µM] (inactive)	–	–	–	–	–	–
CO[C@H](c1ccccc1Br)[C@H](C)C=CCCO	–	–	inactive	inactive	inactive	inactive	inactive	–
CCN1C(=O)NC(CCc2ccccc2)C(C(=O)OC)=C1C (configuration not stated)	–	–	inactive	inactive	inactive	inactive	inactive	–
C#CCN1C(=O)[C@]2(OCCC=C[C@H]2C)c2ccccc21	–	–	inactive	inactive	inactive	inactive	inactive	–
COCCN1C(=O)N[C@@H](c2cccc(C(F)(F)F)c2)[C@H](C(C)=O)[C@H]1C	–	–	inactive	inactive	inactive	inactive	inactive	–
CCOC(=O)[C@@]1([C@@H](NC(=O)OC)c2cccc(C)c2)CCCC1=O	–	–	inactive	inactive	inactive	inactive	inactive	–
CC(C)(C)OC(=O)NCCCC1=CC2=CC(=O)C(C)(O)C(=O)C2=CO1 (configuration not stated)	–	–	inactive	inactive	inactive	inactive	inactive	–
CCOC(=O)NN=C1C[C@@H](O)[C@@H](O)[C@@H]2[C@H]3C(=O)N(Cc4ccc5c(c4)OCO5)C(=O)[C@@H]3CC[C@H]12	–	–	inactive	inactive	inactive	inactive	inactive	–
C[C@H]1Cc2c(-c3ccccc3)nc3c(c2CO1)CN(C(=O)Cc1cccs1)CC3	–	–	inactive	inactive	inactive	inactive	inactive	–
CCN1C(=O)[C@@H]2[C@H]3[C@H](O)[C@H](O)CC(=NOC[C@@H](C)[C@H](OCc4ccccc4)C(C)C)[C@@H]3CC[C@H]2C1=O	–	–	inactive	inactive	inactive	inactive	inactive	–
CC(C)=NOCc1ccc(-c2cn([C@@H]3COC[C@@H]3O)nn2)cc1	–	–	inactive	inactive	inactive	inactive	inactive	–
CCN(CC)CCCN1C(=O)C2=C(C1=O)C1N(C)c3ccccc3[C@@]13C[C@@H](CO)N(C(=O)CCC(=O)OC)C3=N2 (some centres not stated)	–	–	inactive	inactive	inactive	inactive	inactive	–
O=C1OC2(CCCCC2)CC2=C1[C@H]1O[C@](c3ccsc3)(Cc3ccccc31)O2	–	–	inactive	inactive	inactive	inactive	inactive	–
CCN1C(=O)N[C@@H](c2cccc(C(F)(F)F)c2)[C@H](C(C)=O)[C@H]1C	–	–	inactive	inactive	inactive	inactive	inactive	–
C[C@@H]1C=CCCO[C@]12C(=O)N(Cc1ccc(F)cc1)c1cccc(Br)c12	–	–	inactive	inactive	inactive	inactive	inactive	–
COC(=O)CC=C[C@@H](C)[C@H](OC)c1ccccc1Br	–	–	inactive and 1.5 µM (active)	inactive and 1.9 µM (active)	inactive and 1.9 µM (active)	inactive and 1.35 µM (active)	inactive	–
CCN(CC)CCCN=C1NC(c2ccccc2)C(C(=O)OC)=C(C)N1CC (configuration not stated)	–	–	inactive	inactive	inactive	inactive	inactive	–
CCCCc1cc2c(cn1)=C(OC(=O)c1ccco1)C(C)(OC(=O)CC)C(=O)C=2 (configuration not stated)	–	–	–	1510 nM (active)	inactive	inactive	inactive	5.3% [at 1.12 µM] (inactive)
CC(C)C(=O)N[C@H]1CCCN1C(=O)C=Cc1ccccc1	–	–	inactive	inactive	inactive	inactive	inactive	–
C=CCC12OC3(OC)CC1[C@H](C)[C@@H](c1ccccc1)C2[C@]3(O)CC=C (some centres not stated)	–	–	inactive	inactive	inactive	inactive	inactive	–
CC(C)=CCCC(C)=CCON=C1C[C@@H](O)[C@@H](O)[C@@H]2[C@H]3C(=O)N(C[C@@H]4CCCO4)C(=O)[C@@H]3CC[C@@H]12	–	–	inactive	inactive	inactive	inactive	inactive	–
COC(=O)C1=C(C)N(Cc2ccccc2)C(=NCc2ccc(OC)cc2)NC1c1ccccc1 (configuration not stated)	–	–	inactive	inactive	inactive	inactive	inactive	–
C#CCN1C(=O)CC[C@@]23C1=NC(C(=O)OC)=C(C(=O)OC)[C@@H]2N(C)c1ccccc13	–	–	inactive	inactive	inactive	inactive	inactive	–
C[C@H]1COc2c(N3CCN(C)CC3)c(F)cc3c(=O)c(C(=O)NCc4ccco4)cn1c23	–	–	inactive	inactive	inactive	inactive	inactive	–
CCOC(=O)CN1C(=O)[C@@]2(C[C@@H](C)C[C@@H](C)O2)c2ccccc21	–	–	inactive	inactive	inactive	inactive	inactive	–
